About 13,000 (27%) of roughly 48,000 compounds showed an effect of 50% or more. Some of the results follow.
Tested on: Wolbachia pipientis
Experiment: Anti-Wolbachia Cell-Based Screen
Assay type: functional
Parameters: scale not given: in the data most compounds retested in dose-response had high values
Settings: 5 µM

| Structure (SMILES) | Percent Effect |
| --- | --- |
| Cc1cnn(CC2CCCCN2CCCS(N)(=O)=O)c1 (configuration not stated) | -7.264% |
| CN(c1ccc(CNc2c(Cl)cccc2C#N)cc1)S(C)(=O)=O | 0.1811% |
| O=C(CCN1CCCO1)N1CC[C@@H](c2ccc3ccccc3c2)[C@H](O)C1 | 7.888% |
| Cc1ccc(NC(=O)[C@H]2C[C@H](C(=O)O)CN(CC3CC3)C2)cn1 | 109.3% |
| CN(CCc1cn[nH]c1)Cc1nc(Cc2cccc(C(F)(F)F)c2)no1 | -3.312% |
| CCN(Cc1nc(COC)no1)C(=O)CCNC(=O)c1ccccc1F | -2.73% |
| CC(C)c1nccn1C1CCCN(C(=O)c2ccc3nncn3c2)C1 (configuration not stated) | 89.79% |
| CCC(C)Oc1ccc(CNCCNC(C)=O)cc1OC (configuration not stated) | 123.2% |
| CC(=O)Nc1c(C)noc1/C=C\c1ccc(S(=O)(=O)N2CCCC2)cc1 | 101.8% |
| O=C(O)C1c2nc[nH]c2CCN1CC(c1ccccc1)c1ccccc1 (configuration not stated) | -19.87% |
| Cc1ccc(OCCN(C)Cc2nccn2C)c(C)c1 | 1.849% |
| Cc1ccc(-c2n[nH]cc2CNCC2CCN(CC(F)(F)F)C2)o1.Cl (configuration not stated) | -7.389% |
| CN1C(=O)C(C)(C)COc2cc(NS(=O)(=O)c3ccccc3F)ccc21 | 192.1% |
| CCOc1ccc(NC(=O)NCc2csc(NC)n2)cc1C | -0.8345% |
| CC(O)CN1CC2(CCC1=O)CCN(Cc1cc(F)ccc1Cl)CC2 (configuration not stated) | 0.5458% |
| Fc1ccc(CN2CCCC3(COCCN(Cc4c[nH]nn4)C3)C2)cc1.O=C(O)C(F)(F)F.O=C(O)C(F)(F)F (configuration not stated) | -5.043% |
| Cn1cc(C(O)CNC(=O)c2cc(Br)ccc2Cl)cn1 (configuration not stated) | 133.1% |
| CCS(=O)(=O)NCC(=O)N(C1CC1)C1Cc2ccccc2C1 | 0.1274% |
| Cc1ccc2cc(C3(O)CCN(C)CC3)ccc2n1 | -2.467% |
| COc1cc(N2C[C@@H](C)[C@](O)(C3CC3)C2)ncn1 | -12.89% |
| O=C(c1cc(C2CCCCN2CCO)n[nH]1)N1CCOCC1.O=CO (configuration not stated) | 127.4% |
| Cc1cccc(N2CCOCC3(C2)CN(c2ccccc2)C(=O)CO3)n1.O=C(O)C(F)(F)F (configuration not stated) | 109.1% |
| Cc1cc(CN2CCCC2Cn2cncn2)no1 (configuration not stated) | 1.75% |
| CCN1CCN(CCNc2nc3ccc(C)cc3c(=O)n2C)CC1 | 1.756% |

| Structure (SMILES) | Percent Effect |
| --- | --- |
| CC(C)CC(C)N(C)C(=O)CCn1cccn1 (configuration not stated) | 9.677% |
| OCc1ccncc1NCc1cnc(-c2ccccn2)s1 | -4.749% |
| CC1CCC(NS(=O)(=O)CC(=O)NC2(C(N)=O)CCCC2)CC1 (configuration not stated) | 92.28% |
| CC(C)c1nnc2n1CCN(C(=O)c1ccc(CN(C)C)cc1)C2 | -8.921% |
| CCSc1ncc(CN2C[C@H]3CC[C@@H]2CN(C2CCOCC2)C3)cn1 | 15.93% |
| COCCN1CCC(CNC(=O)C2(c3ccccc3)CCOCC2)C1 (configuration not stated) | 84.82% |
| Cc1ccc(C(O)CNC(=O)NCc2nc(C)cs2)cc1 (configuration not stated) | -27.45% |
| Cc1nc(CN2CCCC(Cn3cc(CCO)nn3)C2)c2ccccn12 (configuration not stated) | -4.112% |
| O=C(Cc1ccccc1)N1CCn2cc(Cn3cncn3)nc2C1 | 14.97% |
| CCOc1cc(C)nc(N2CCN(C(=O)c3ccnn3C)CC2)n1 | 4.776% |
| NC(=O)c1cnc(-c2ccccc2)nc1CCNC(=O)CN1CCCC1 | 124.4% |
| O=C(O)c1c(Cl)ncn1-c1cccc2ccccc12 | 101.1% |
| CCn1c(CC2CCN(C(=O)C3CNCCO3)CC2)nn(C)c1=O (configuration not stated) | -6.283% |
| Cc1cc(=O)n(CCNS(=O)(=O)c2cccc(C(F)(F)F)c2)cn1 | 121.6% |
| CCn1cc2c(n1)CN(Cc1sccc1C)CC2COCC1CC1.O=C(O)C(F)(F)F (configuration not stated) | 6.988% |
| CCCn1ccnc1CN1C[C@@H](NC(C)=O)[C@H](c2ccc(C)cc2)C1 | -5.902% |
| Cn1c(C(N)=O)cc2c1CN(C(=O)C1CCCN(C3CCCC3)C1)CC2 (configuration not stated) | -3.385% |
| Cc1cc(C(=O)N2CCC3(CC2)C(=O)N(C)CCN3CC(C)C)c(C)o1.O=C(O)C(F)(F)F | 105.2% |
| Cc1cnn(CCCNC(=O)N2CCCCC(N3CCCC3)C2)c1 (configuration not stated) | -6.749% |
| CCC(=O)N1CCC(c2nc(C)c3c(n2)N(C)CCC3)CC1 | 112.7% |
| CCOc1ccc(CCCC(=O)N2CC[C@H](NC(C)=O)C2)cc1C | 116.5% |
| Cc1cc(NC(=O)N(C)C2CCCN(c3ccccc3)C2=O)n(C)n1 (configuration not stated) | 12.64% |
| Cn1cc(CN2CCOC(CCNC(=O)c3ccsc3)C2)cn1 (configuration not stated) | -1.141% |
| CC(C)NC(=O)C1CCN(c2nc3nc[nH]c(=O)c3s2)CC1 | 92.05% |

| Structure (SMILES) | Percent Effect |
| --- | --- |
| CC(C)NC(=O)CN(C)C1CCN(c2ccc(C#N)cn2)CC1 | -9.804% |
| CCC1CN(CC(=O)NCC(C)C)CCO1 (configuration not stated) | 14.46% |
| CCc1nnsc1C(=O)N(C)Cc1ccco1 | 13.36% |
| CCOC(=O)c1nc(COc2ccc(CC(N)=O)cc2)no1 | 100.5% |
| Cc1ccccc1CN(C)C(=O)c1ccoc1 | -7.893% |
| CCc1csc(C2CCCN(C(=O)c3ccc(OC)nc3)C2)n1 (configuration not stated) | 6.728% |
| CC(C)N1[C@H](Cn2cccn2)C[C@@H]2CN(C3CCOCC3)CC[C@@H]21.O=C(O)C(F)(F)F.O=C(O)C(F)(F)F.O=C(O)C(F)(F)F | 7.148% |
| Cc1ccc(NC2CCN(C(=O)C(C(C)C)n3cncn3)CC2)nn1 (configuration not stated) | 114.7% |
| Cc1cnc(C(C)(C)NC(=O)NCc2cccnc2OC(C)C)s1 | -10.8% |
| CCCS(=O)(=O)CC(=O)N1CCN(CC2CC2)c2ccccc21 | -17.3% |
| COCCC1COC2(CCN(C(=O)C3CCCCC3)CC2)C1 (configuration not stated) | -0.113% |
| COC(=O)c1cccc(C(=O)N2CCN(c3cccc(C)c3C)CC2)n1 | -16.02% |
| Cc1cccc(CN2C[C@@H]3CN(C(=O)c4ccnnc4)C[C@@H]3C2=O)c1 | -7.292% |
| c1ccc(COCCN2CCc3[nH]cnc3C2c2ccoc2)cc1 (configuration not stated) | 3.153% |
| c1ccc(CN2CCC(NCCSc3cnn[nH]3)C2)cc1 (configuration not stated) | -16.66% |
| N#Cc1c(F)cccc1N1CCC(NS(=O)(=O)c2cccs2)CC1 | -19.03% |
| O=C(Cn1cc(-c2ccccc2)ncc1=O)Nc1nnc[nH]1 | -2.785% |
| CN(Cc1nc(-c2cccnc2)no1)C(=O)c1cccn1C | -3.845% |
| O=C(NCCC1=CCCCC1)c1n[nH]c2c1CCCC2 | 109.4% |
| CCOc1ncccc1NC(=O)N1CCCCCC1 | 3.505% |
| O=C(CC1CCCC1)N1CCCC1c1nc(O)cc(-c2ccccn2)n1 (configuration not stated) | -10.15% |
| Cc1ncc(C(=O)NC2CCc3nccn3C2)c(C(C)C)n1 (configuration not stated) | 126.1% |
| COC[C@]1(O)CCN(C(=O)c2cccc(CN(C)C)c2)CC1(C)C | 2.502% |
| Cc1csc(C2CCCCN2C(=O)Cn2cncn2)n1 (configuration not stated) | -6.402% |
